Source: PubChem
USP30 inh – human USP30 deubiquitinase inhibition; Q70CQ3; purified USP30, Ub-rhodamine cleavage fluorescence; inhibition, % at 25 µM; actives 5.3% (n = 47,000); AID 1645860
USP7 inh – blocks human USP7 ubiquitin-rhodamine cleavage | purified USP7, Ub-rhodamine cleavage fluorescence | inhibition, % at 20 µM | actives 0.3% (n = 47,000)
USP10 block – human USP10 deubiquitinase inhibition. actives 1.1% (n = 47,000). AID 1645856. purified USP10, Ub-rhodamine fluorescence, 60 min. Q14694. inhibition, % at 20 µM
USP17 inh – human USP17-like deubiquitinase inhibition; actives 6.5% (n = 47,000); inhibition, % at 50 µM; A8MUK1; purified USP17, Ub-rhodamine cleavage fluorescence, 3 h
USP28 block – human USP28 deubiquitinase inhibition | purified USP28, Ub-rhodamine cleavage fluorescence, 30 min | inhibition, % at 25 µM | actives 3% (n = 47,000)
USP8 block – blocks human USP8 ubiquitin-rhodamine cleavage; actives 4.2% (n = 47,000); P40818; purified USP8, Ub-rhodamine cleavage fluorescence, 30 min; inhibition, % at 20 µM
Of the large screens only hits and unclear results are named; the others gave an inactive call. Shown are actives, neighbours in structure and some others; about 13% of the full set was active somewhere. Rule as the data show it: active = inhibition above about 30%; inactive = the rest.

COC(=O)c1ccc(NC(=O)CCc2nnc3ccc(N4CCOCC4)nn23)cc1	USP17 inh 31
Cc1sc(NC(=O)C2(c3ccc(Cl)cc3)CCC2)nc1-c1ccc2c(c1)CCN2C(=O)C1CCCCC1	USP30 inh 30.9
O=C(O)c1ccc(C2Cc3c([nH]c(=O)[nH]c3=O)O2)cc1 (centres undefined)	USP30 inh 75, USP28 block 78
Cc1noc2nc(C)n(CC(=O)NCc3ccccc3Cl)c(=O)c12	none
Cc1ccc(Cn2cc(-c3noc(-c4cccnc4)n3)nn2)cc1	none
O=C(CCc1ccc(Cl)cc1)N1CCCC(c2[nH]nc3nccnc23)C1 (centres undefined)	none
COc1ccc(NS(=O)(=O)c2ccc(NC(=O)Nc3ccc(Cl)cc3)cc2)cc1	USP17 inh 56, USP28 block 42
COc1cccc(NC(=O)Nc2ccc3nc4n(c(=O)c3c2)CCCC4)c1	USP17 inh 34, USP28 block 55, USP8 block 50
COc1ccc2c(c1)CCc1c-2n[nH]c1C(=O)Nc1ccc(F)cc1C	USP30 inh 30.5
Cc1c(O)c(O)c2c(c1O)COC2	USP17 inh 39
Cc1sc(NC(=O)CN2CCc3ccccc3C2)nc1-c1ccc2c(c1)CCN2C(=O)C1CCCCC1	USP17 inh 54.3, USP8 block 76.2
COCCNc1ncnc2c1oc1nc(CC(C)C)c3c(c12)CCC3	USP30 inh 44.0
Cc1nc(-c2cncc(Br)c2)cc(N2CCCCC2)n1	none
Cc1noc(C)c1CC(=O)Nc1ccc(C(F)(F)F)cc1	none
Cc1cc(C)n2ncc(C(=O)N3CCN(c4ccccn4)CC3)c2n1	none
N#Cc1ccc(C(=O)Nc2ccc([C@H]3OCC(=O)N[C@@H]3CO)cc2)cc1	USP30 inh 35, USP17 inh 33
COc1ccc(NC(=O)c2ccc(-c3ccc(N4CCOCC4)nn3)cc2)c(OC)c1	none
O=C(NC1CCCCC1)c1cccc(S(=O)(=O)N2CC(c3ccccc3)CC2=O)c1 (centres undefined)	USP30 inh 31
COC(=O)c1ccc2c(=O)n(CCCCCC(=O)NCCC3=CCCCC3)c(=O)[nH]c2c1	none
COC1=C(OC)C(=O)C(C/C=C(/C)CC/C=C(\C)CC/C=C(\C)CC/C=C(\C)CC/C=C(\C)CC/C=C(\C)CCC=C(C)C)=C(C)C1=O	none
N#Cc1ccc(NC(=O)Nc2ccc(OCc3ccccc3)cc2)cc1	USP17 inh 34.5
O=C(Nc1nc2ccc(F)cc2s1)c1cccc2c(Br)cccc12	USP17 inh 32.6
Cc1ncc(-c2ccccn2)c(-c2ccc(CNC(=O)c3cccnc3)cc2)n1	none
NS(=O)(=O)c1cc(C(=O)OCC(=O)NC2CCCc3ccccc32)ccc1Cl (centres undefined)	USP30 inh 31.8, USP17 inh 55.2
Clc1ccccc1Cn1ncc2c(NCc3cccnc3)ncnc21	none
Cc1c(C(=O)NCCN2CCOCC2)oc2ccc(S(=O)(=O)N3CCOCC3)cc12	none
CN1CC[C@@]2(C(=O)N3CCCC3)CCN(S(=O)(=O)c3ccc(F)cc3)CC[C@@H]12	none
COc1ccc(NC(=O)CSc2ccc(F)cc2)cc1	USP30 inh 34
Cc1ccc(N(CC(=O)NC2CCCC2)S(=O)(=O)N(C)C)cc1	none (no result: USP30 inh, USP28 block)
O=C(Nc1ccncc1)c1ncoc1-c1cccc(Cl)c1	USP30 inh 65.7 (no result: USP7 inh)
O=C(CCc1nnc2ccc(N3CCOCC3)nn12)Nc1ccccc1F	none
COC(=O)c1ccc(NC(=O)c2ccc(COc3cc(Cl)ccc3Cl)cc2)cc1	USP17 inh 47
Cc1ccccc1CNC(=O)CCc1ccc2nc(NC(=O)C(C)C)sc2c1	none
O=C(COc1cccc(-c2noc(-c3ccc([N+](=O)[O-])cc3)n2)c1)Nc1ccccc1	none
Cc1ccc(-c2nc(NC(=O)c3c(F)cccc3F)sc2C)cc1Cl	USP17 inh 37
N#Cc1ccc(S(=O)(=O)N2CCN(c3ncnc4cc(Cl)ccc34)CC2)cc1	none
